In the library only some 4.1% were active in any assay of this set; here they are far more common.
Shn3 3UTR inh: Schnurri-3 reporter inhibition in Clone20 osteoblasts; AID 588674; Clone20 osteoblast Shn3 3'UTR firefly luciferase, 24 h; 360,000 tested, 0.52% active; inhibition, % at 12.5 µM;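 active means mean inhibition of at least 75% with every replicate also reaching 75%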;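 further: 0% = median of neutral control wells and 100% = pilot-screen positive control compound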
TROY NFkB inh: blocks TROY-dependent signaling in reporter cells; Q293 LMP1-TROYcd NF-kB luciferase reporter, 4 h; 360,000 tested, 0.98% active; AID 1347056; inhibition, % at 10 µM;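 active means compounds whose plate-normalised and pattern-corrected inhibition of the luciferase reporter signal at the single screening dose is 50% or more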
EBV LMP1 NFkB: Epstein-Barr LMP1 NF-kappaB reporter inhibition; inhibition, % at 12.5 µM; LMP1-induced NF-kappaB luciferase reporter cells, luminescence; AID 504558; 350,000 tested, 0.69% active; in the data active means inhibition above about 41%;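 further: 0% = neutral control wells and 100% = reference inhibitor control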
TWEAK Fn14 block: inhibitors of TWEAK-Fn14 interaction signaling | TWEAK-stimulated Fn14 reporter cells, luciferase luminescence, 8 h | inhibition, % at 10 µM | 360,000 tested, 2% active | AID 1159606; in the data active means inhibition above about 50%
TRPM1 prom inh: MITF TRPM1 promoter inhibition in SK-MEL-5 cells | SK-MEL-5 TRPM1 promoter luciferase, 24 h | 330,000 tested, 0.83% active | inhibition, % at 12.5 µM;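 active means mean inhibition across replicates of 60% or more, whatever share of single replicates reaches that level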
Peg3 prom inh: inhibitors of Peg3 promoter | 360,000 tested, 1.7% active | inhibition, % at 20 µM | HeLa PEG-Prom luciferase reporter, luminescence, overnight | AID 588405;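 active means inhibition of at least 50% at 20 µM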
Numbers without * were called inactive; nt = not tested or not shown; ! = not active in a repeat.

SMILES	Shn3 3UTR inh	TROY NFkB inh	EBV LMP1 NFkB	TWEAK Fn14 block	TRPM1 prom inh	Peg3 prom inh
O=C(Nc1ccc(Oc2ccccc2)cc1)C1CCN(c2c3c(nc4ncnn24)CCC3)CC1	82	51*	33	79*	26	38
N#Cc1ccccc1COC(=O)CCC(=O)c1cccs1	5	-50	-4	-9	5	0
CCOC(CNCc1cc(C)c2[nH]c3ccccc3c2c1C)OCC	39	-10	9	-2	13	74*
O=S(=O)(c1ccc(Br)cc1)c1cnc2ccccc2n1	0	28	1	55*	8	33
COc1ccc(Br)c(Cn2c(C)c(C(=O)NCc3ccccc3C(F)(F)F)sc2=O)c1	4	69*	nt	13	nt	14
O=C(N/N=C/c1ccc(Cl)cc1Cl)c1ccncc1	-2	3	6	-5	-13	3
Cc1cc(Nc2ccccc2)nc(N2CCOCC2)n1	-11	-15	-21	-7	-9	-17
COc1ccc(S(=O)(=O)Nc2cccc3c2O[C@H](CN(C)S(=O)(=O)c2cccs2)[C@@H](C)CN([C@H](C)CO)C3=O)cc1	-17	-6	-3	-25	-4	-7
CCOC(=O)C(C(=O)OCC)C(C(=O)OCC)N1CCOCC1 (stereo not drawn)	41	-22	34	-11	96*	106*
CCN1/C(=C/c2ccc3cc(C)ccc3[n+]2CC)Sc2ccc3sccc3c21	93*	29	21	32	100*	111*
COc1ccccc1CNC(=O)CCc1cn(C)c2ccccc12	12	-10	74*	-3	20	-19
COC(=O)[C@H](C)NC(=O)Nc1cccc(C)c1	2	4	49*	7	14	14
O=C(COC(=O)CCc1nc2ccccc2c(=O)[nH]1)Nc1ccc2c(c1)OCO2	-35	2	-11	-19	7	3
COc1ccc(S(=O)(=O)N2CCc3ccccc32)cc1C(=O)NCC(c1ccco1)N1CCCC1 (stereo not drawn)	11	-3	-3	-4	-1	35
COC(=O)c1ccc2nc(-c3ccc(F)cc3)c(Cc3ccccc3C(F)(F)F)n2c1	nt	-16	nt	11	nt	nt
CCc1nnc(NC(=O)CSc2ccc(-c3ccc(-n4cccn4)cc3)nn2)s1	-147	-58	-12	-40	-76	-247
O=C(/C=C/c1ccc(Cl)c([N+](=O)[O-])c1)Nc1cccc(NC(=O)c2ccco2)c1	10	41	7	55*	-10	114*
Nc1ncnc2oc(-c3ccco3)c(-c3ccco3)c12	-3	-6	2	76*	10	40
CCC(=O)C1CCCN(C(=O)c2ccc3nc(-c4cccc(OC)c4)oc3c2)C1 (stereo not drawn)	-71	53*	-6	39	-33	-132
COc1cc2c(cc1OC)C1CC(=O)C(CC(C)C)CN1CC2 (stereo not drawn)	4	4	-5	-6	-1	17
COc1ccc(/C=C/C(=O)Nc2ccccc2C(F)(F)F)cc1OC	-5	-40	8	-10	-15	-9
O=S(Cc1ccc(Br)cc1)Cc1nnc(SCc2ccc(Cl)cc2)n1-c1ccccc1 (stereo not drawn)	54	31	13	55*	4	10
O=C(O)c1ccc(C(=O)O)c(C(=O)c2ccc(NC(=O)c3ccccc3)cc2)c1	-8	-3	60*	-1	12	1
Cc1cc(C(=O)Nc2ccc(Cl)cc2)c(C)n1-c1ccccc1	nt	89*	nt	103*	nt	87*
Oc1ccc(C[C@@H]2CNCCN2CCCCC2CCCCC2)cc1	9	-8	1	-6	-12	94*
SMILES	Shn3 3UTR inh	TROY NFkB inh	EBV LMP1 NFkB	TWEAK Fn14 block	TRPM1 prom inh	Peg3 prom inh
Cc1cc(N/N=C/c2ccc(O)c(C)c2O)nc(-c2ccccc2O)n1	85	40	-21	66*	-10	69*
Cc1ccc([C@@H]2[C@@H]3C(=O)N(C)C(=O)[C@@H]3[C@@H]3C(=O)Nc4ccccc4C(=O)N23)cc1	-6	-2	0	3	4	15
COc1cc(OC)c2c(-c3ccccc3)cc(=O)oc2c1C(CCN1CCCC(C)C1)c1ccc(N(C)C)cc1 (stereo not drawn)	1	8	-1	4	13	78*
COc1ccc(C(C(=O)NC2CCCC2)N(C(=O)CNC(=O)c2ccco2)c2cccnc2)cc1 (stereo not drawn)	7	-13	-7	15	-3	0
Cc1ccc(S(=O)(=O)N2CCN(C(=O)CCC(=O)Nc3ccc(Br)c(C)c3)CC2)cc1	14	16	0	7	-3	15
COc1ccccc1NC(=O)Nc1nc(C(N)C2CCCCC2)cs1 (stereo not drawn)	-1	4	nt	-7	nt	82*
CNC(=O)c1cc(S(=O)(=O)Nc2ccc3c(c2)OCO3)ccc1C	16	-9	3	-3	-6	11
CCc1ccc(C2c3[nH]c4ccccc4c3CCN2C(=O)CNC(N)=O)cc1 (stereo not drawn)	13	17	-2	7	20	17
N#C/C(=C\Nc1ccccc1O)c1nc2ccccc2o1	21	52*	-1	43	7	1
CCCCCCCCCCCCCCCC[N+](C)(C)CC	93*	33	2	41	39	102*
CCCCN(CCCC)c1nc(-c2ccncc2)nc2ccccc12	30	26	-10	27	-2	52*
N#Cc1ccc(CSc2nnc(Cc3cccs3)n2Cc2ccco2)cc1	4	nt	-7	76*	4	-2
COc1ccccc1NC(=O)COC(=O)c1ccc(S(=O)(=O)N2CCCCCC2)cc1	-16	-13	0	5	1	10
O=C(NC(=S)Nc1ccc(N2CCCCC2)cc1)c1ccc2c(c1)OCCO2	27	77*	19	55*	-6	-63
CN(CC(=O)NCc1ccccn1)S(=O)(=O)c1ccc2ccccc2c1	19	3	-10	0	9	20
NCCCS(=O)(=O)O	-19	11	54*!	-5	-2	-6
C#CCOC(=O)c1cc(Cl)c(=O)n(Cc2ccc(Cl)cc2Cl)c1	-8	-1	-7	-7	4	15
COc1cc(OC)c(OC)cc1/C=N/NC(=O)CSc1ccccc1F	7	13	2	-17	-2	-4
Cc1cccc(NC(=O)NCC2CCN(c3ccc(S(=O)(=O)N4CCOCC4)cc3)CC2)c1	5	54*	-4	-6	-6	7
O=C(O)c1cc(=O)c2c(OCC(O)COc3cccc4oc(C(=O)O)cc(=O)c34)cccc2o1	-20	5	76*	-7	6	-15
COc1cc2ccnc(Cc3cccc(OC)c3OC)c2cc1OC	86*	1	20	10	10	15
Cc1noc(C)c1C(=O)N1CCC2(CC1)Oc1ccc(F)cc1C(=O)C21CC(c2ccc(Cl)cc2)=NO1 (stereo not drawn)	6	-10	4	-27	4	8
CN1CCN(c2cc3c(c4c2[nH]c2ccccc24)C(=O)CC(C)(C)C3)CC1	-3	1	-22	19	5	107*
O=C(N/N=C/c1ccc(C(F)(F)F)cc1)c1ccc(O)cc1	-12	-56	-28	-22	-39	-132
